# Measured values reported in PubChem BioAssay (NCI).
# The panel holds about 83,000 compounds, 20% with a hit somewhere; the sample as a whole holds those more often.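 A percent growth of 40 corresponds to 60% growth inhibition; 0 means no net growth; -100 means all cells died. Active threshold: below 10.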 Unmarked numbers belong to inactive results. Calls of active or inactive are those of the source.
# Tests used:
# Assay in all cases: NCI-60 one-dose screen, 48 h (100 = growth as untreated, 0 = no growth, -100 = all killed)
# Settings in all cases: 10 µM unless noted
# DU-145 prostate = tested on: DU-145 prostate
# K-562 leukemia = tested on: K-562 leukemia
# MALME-3M melanoma = tested on: MALME-3M melanoma
# MDA-MB-231 breast = tested on: MDA-MB-231 breast
# RXF 393 renal = tested on: RXF 393 renal
# SF-268 CNS = tested on: SF-268 CNS
# SF-295 CNS = tested on: SF-295 CNS
# SF-539 CNS = tested on: SF-539 CNS
# UACC-257 melanoma = tested on: UACC-257 melanoma
# M14 melanoma = tested on: M14 melanoma
# HCT-15 colon = tested on: HCT-15 colon
# HT29 colon = tested on: HT29 colon
# SNB-75 CNS = tested on: SNB-75 CNS
# SNB-19 CNS = tested on: SNB-19 CNS
# U251 CNS = tested on: U251 CNS
# PC-3 prostate = tested on: PC-3 prostate
# SK-MEL-5 melanoma = tested on: SK-MEL-5 melanoma
# UACC-62 melanoma = tested on: UACC-62 melanoma
# LOX IMVI melanoma = tested on: LOX IMVI melanoma
# SK-MEL-28 melanoma = tested on: SK-MEL-28 melanoma
SMILES,growth (DU-145 prostate),growth (K-562 leukemia),growth (MALME-3M melanoma),growth (MDA-MB-231 breast),growth (RXF 393 renal),growth (SF-268 CNS),growth (SF-295 CNS),growth (SF-539 CNS),growth (UACC-257 melanoma),growth (M14 melanoma),growth (HCT-15 colon),growth (HT29 colon),growth (SNB-75 CNS),growth (SNB-19 CNS),growth (U251 CNS),growth (PC-3 prostate),growth (SK-MEL-5 melanoma),growth (UACC-62 melanoma),growth (LOX IMVI melanoma),growth (SK-MEL-28 melanoma)
CCNC(=O)Oc1ccc(/C(=C(/CC)Cc2ccccc2)c2ccc(OCCN3CCCC3)cc2)cc1,104%,64.7%,107%,80.1%,94.6%,92.9%,102%,97.2%,90.1%,93.1%,73.1%,98.6%,85.5%,93.4%,91.7%,75%,91.7%,98.3%,91.4%,99%
CC1(C)NCCC[C@]2(C)[C@H]3CC[C@H]4[C@H]5[C@H](C(=O)/C=C/c6cccnc6)CCC[C@]5(CO)CC[C@@]4(C)[C@]3(C)CC[C@@H]12,66.6%,-3.12% (active),85.7%,67.4%,66.2%,72.9%,84.3%,81.4%,86.5%,85.8%,33.5%,3.84% (active),75.8%,72.2%,11%,59.4%,87%,96.7%,13%,93.6%
N#Cc1c(Nc2ccc(N3CCOCC3)cc2)nc(SCC(=O)c2ccc(Br)cc2)nc1-c1ccccc1,106%,99.3%,111%,109%,126%,103%,104%,98.7%,102%,97.3%,103%,98.3%,97.7%,117%,101%,86.1%,102%,104%,100%,104%
CN(C)CCCNC(=O)c1cncnc1Nc1ccc(OCc2cccc(F)c2)c(Cl)c1,23.4%,-57.7% (active),-11.7% (active),-43.4% (active),20.5%,34.5%,71.9%,-71.2% (active),-63.2% (active),-71.4% (active),-37.6% (active),-49.7% (active),-18.2% (active),57.3%,-52.5% (active),0.306% (active),61.3%,-84.7% (active),-88.1% (active),-86.1% (active)
CCN1C(=O)N(CC)C2Nn3c(s/c(=C\c4ccccc4Br)c3=O)=NC21 (stereo not given),13.6%,10.7%,59.5%,19.7%,28.4%,50.1%,25.2%,-20.1% (active),46.1%,9.07% (active),18.6%,4.78% (active),-1.27% (active),26.6%,4.95% (active),32.1%,13%,22.8%,20.9%,42.1%
COc1ccc(C(=O)N2c3ccccc3Sc3ccccc32)c(C(F)(F)F)c1,14.2%,-7.9% (active),59.7%,23.9%,15.4%,35.2%,5.14% (active),-10.1% (active),61.5%,2.2% (active),18%,3.4% (active),29.3%,30.8%,19%,15.5%,5.29% (active),31.6%,16.7%,52%
CCNC(=O)Oc1ccc(/C(=C(/C)Cc2ccc(OC)cc2)c2ccc(OCCN3CCCCC3)cc2)cc1,83.5%,0.352% (active),68.1%,78.4%,61.6%,70%,82.6%,82.9%,95.3%,-14.2% (active),38.9%,1.16% (active),69%,76%,47.5%,55.6%,46.2%,58.4%,60.9%,67.6%
NS(=O)(=O)c1ccc(C(=O)NN2C(=O)c3c(Br)c(Br)c(Br)c(Br)c3C2=O)cc1,103%,102%,98.7%,101%,110%,95.5%,98.2%,96.9%,100%,98.9%,99.5%,109%,77.8%,101%,98%,100%,103%,99.5%,95.1%,109%
C=CN(C(=O)N1CCN(c2cc3c(cc2F)c(=O)c(C(=O)O)cn3C2CC2)CC1)c1nc(-c2ccc(OC)cc2)cs1,30.9%,21.9%,42.7%,22.1%,20%,29.6%,11.8%,25.8%,26.9%,32.1%,13.6%,15.4%,23.6%,19.2%,13.4%,16.4%,-7.22% (active),16.4%,1.92% (active),45.7%
COc1cc(OC)c(/C=C/C(=O)c2c(O)cc(OC)c(C3CCN(C)CC3)c2OC)c(OC)c1,-36.2% (active),9.67% (active),-92.2% (active),-68.1% (active),-75.1% (active),-70.9% (active),-79.9% (active),-91.4% (active),-81.7% (active),-92.7% (active),-58.1% (active),-73.4% (active),-8.19% (active),-55.9% (active),-85.6% (active),-16.1% (active),-99% (active),-83.9% (active),-93.3% (active),-100% (active)
CC(=O)/C(=C/c1ccc([N+](=O)[O-])cc1)C(=O)c1ccccc1,92.6%,31.3%,89.1%,91.4%,74.2%,76.1%,93.3%,102%,76.3%,79.8%,60.6%,41.1%,88.5%,92.5%,71.3%,63.4%,87.5%,77.2%,-28.5% (active),91.6%
CC1=C(C(=O)Nc2nc(-c3ccc(Cl)cc3)cs2)[C@H](c2ccc(O)cc2)NC(=O)N1,98%,96.8%,99.6%,90.2%,104%,87.1%,95.7%,99.3%,105%,98.1%,102%,100%,74.3%,107%,93.4%,84.4%,99.8%,88.8%,95.1%,115%
O=C(Nc1cc(Cl)ccc1O)c1cccc(Nc2ccnc(C(F)(F)F)c2)c1,54.9%,7.05% (active),53.1%,34.1%,65.8%,55.2%,2.92% (active),48.1%,32.3%,38.5%,42.9%,87.4%,61.4%,44%,43.2%,28.2%,4.5% (active),15.5%,38.5%,88.1%
O=C1/C(=C\c2cccc3nccnc23)SC(=S)N1CCc1ccc(O)cc1,98.1%,88.5%,87.3%,83.8%,107%,97%,101%,97.7%,100%,96.3%,101%,116%,89%,94.4%,107%,84%,95%,76.4%,94.5%,99.5%
C=C(C)[C@@H]1CCC[C@]2(C(=O)O)CC[C@]3(C)[C@@H](CC[C@@H]4[C@@]5(C)C/C(=C/c6ccncc6)C(=O)C(C)(C)[C@@H]5CC[C@]43C)[C@@H]12,32.9%,13.7%,72%,12.2%,34.4%,52.1%,27.2%,26.3%,57.9%,45.8%,5.49% (active),14.8%,52.6%,46.1%,17%,27.4%,10.6%,26.8%,-9.49% (active),48.4%
